From PubChem BioAssay (NCATS)
Results filed as inconclusive are left out. A number with no mark means an inactive call. Calls come from the whole dose curve; as a rule, active = well fitted inhibition curve with a large enough effect; inconclusive = small, poorly fitted or top-dose-only effect; inactive = flat fitted curve, though single readings scatter. Where a SMILES comes first, the peptide text is derived from it. Bridges are numbered along the chain shown (N, C = ends). [ ]: non-standard residue; d: D form. The star is where a group is joined. X2 = CC[C@H](C)CCCCC(=O)*; Dab = NCC[C@H](N)C(=O)O
% is set by controls: 0 for no effect and ±100 for the full control effect.

What follows are compounds tested on KB-3-1 (assay: Cytotoxic Profiling of Annotated Libraries Using Quantitative High-Throughput Screening (AID 1296008; note: nearly all actives have a fitted effect of over 60% in size)). Conditions: Five cell lines viability, CellTiter-Glo ATP luminescence, 48-72 h; max response: active compounds read low.
In short: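 Compounds were pin-transferred onto cells and incubated 48 or 72 hr at 37 degree Celsius, 95% humidity. CellTiter-Glo was added, plates sat 10 min at room temperature, then ATP-coupled luminescence was imaged as the viability read-out.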
Compound `CC[C@H]1OC(=O)[C@H](C)[C@@H](O[C@H]2C[C@@](C)(OC)[C@@H](O)[C@H](C)O2)[C@H](C)[C@@H](O[C@@H]2O[C@H](C)C[C@H](N(C)C)[C@H]2O)[C@](C)(O)C[C@@H](C)CN(C)[C@H](C)[C@@H](O)[C@]1(C)O` has a max response of -8.69%. Compound `Cc1ncc(C[n+]2csc(CCO)c2C)c(N)n1` has a max response of -14.6%. For `CC[C@@H](C(=O)[C@@H](C)[C@@H](O)[C@H](C)[C@@H]1O[C@@H]([C@@H](CC)C(=O)O)CC[C@@H]1C)[C@H]1O[C@]2(C=C[C@@H](O)[C@]3(CC[C@@](C)([C@H]4CC[C@](O)(CC)[C@H](C)O4)O3)O2)[C@H](C)C[C@@H]1C`, the max response was -24.3%. `CC(C)c1ncc([N+](=O)[O-])n1C` was tested, and the max response was -7.8%. `CC(C)(COP(=O)(O)OP(=O)(O)OC[C@H]1O[C@@H](n2cnc3c(N)ncnc32)[C@H](O)[C@@H]1OP(=O)(O)O)C(O)C(=O)NCCC(=O)NCCS` (some centres not stated) was tested, and the max response was 7.71%. `CCCCC` was tested, and the max response was 7.19%. With `Oc1ccc(Cl)c2c1CCC2` the max response was -14.4%. For `O=C(O)Cc1nn(Cc2ccc(Br)cc2F)c(=O)c2ccccc12`, the max response was 1.97%. `CC[C@H](C)CCCCC(=O)N[C@@H](CCN)C(=O)N[C@H](C(=O)N[C@@H](CCN)C(=O)N[C@H]1CCNC(=O)[C@@H]([C@H](C)O)NC(=O)[C@H](CCN)NC(=O)[C@H](CCN)NC(=O)[C@H](CC(C)C)NC(=O)[C@@H](CC(C)C)NC(=O)[C@H](CCN)NC1=O)[C@@H](C)O` (X2-[Dab]T[Dab][Dab][Dab][dL]L[Dab][Dab][dT]; lactam 4-C) showed a max response of -9.96%. In the case of `OCc1ccccc1`, the max response is reported as 7.88%. `NC(=O)OCC(O)COc1ccc(Cl)cc1` (configuration not stated) gave a max response of 15.4%. With `O=P(O)(O)OP(=O)(O)O` the max response was -8.71%. `O=C(O)c1cc(N=Nc2ccc(O)c(C(=O)O)c2)ccc1O` was tested, and the max response was -1.02%. In the case of `COc1ccc2c(=O)c(C)c(-c3ccccc3)oc2c1CN(C)C`, the max response is reported as 2.73%. `CO/N=C(\C(=O)N[C@@H]1C(=O)N2C(C(=O)[O-])=C(C[n+]3ccc(N)n3CCO)CS[C@H]12)c1csc(N)n1` gave a max response of 5.24%. With `O=C1[O][Bi][O]c2ccccc21` the max response was -7.6%. In the case of `Nc1nc(NC2CC2)c2ncn([C@@H]3C=C[C@@H](CO)C3)c2n1`, the max response is reported as 3.44%. `NC(=O)Oc1ccc(Cc2ccccc2)cc1` gave a max response of 11.9%. `CC[C@H](CC[C@@H](C)[C@H]1CC[C@H]2[C@@H]3CC=C4C[C@@H](O)CC[C@]4(C)[C@H]3CC[C@]12C)C(C)C` gave a max response of -4.33%. `Cc1ccc(S(=O)(=O)O)cc1C` was tested, and the max response was 7.06%. `CCCCCCCCCCCCCCCC(=O)OC[C@H](COP(=O)([O-])OCC[N+](C)(C)C)OC(=O)CCCCCCCCCCCCCCC` gave a max response of -12.2%. With `CCCCC[C@H](O)/C=C/[C@H]1[C@H](O)CC(=O)[C@@H]1C/C=C\CCCC(=O)O` the max response was 7.78%. Compound `NC(=O)C1c2ccccc2CCc2ccccc21` has a max response of 5.54%. In the case of `CCCCC(CC)COS(=O)(=O)O` (configuration not stated), the max response is reported as -16.9%. `CS(=O)(=O)OCC(O)C(O)COS(C)(=O)=O` (configuration not stated) gave a max response of -18.1%. With `C=CC[N@@+]12CC[C@@]34c5ccccc5N5/C=C6/[C@H]7C[C@H]8[C@@]9(CC[N@@+]8(CC=C)C/C7=C/CO)c7ccccc7N(/C=C(/[C@@H](C[C@@H]31)/C(=C\CO)C2)[C@H]54)[C@@H]69` the max response was 19.7%. Compound `O=S(=O)(O)CC(S)CS` (configuration not stated) has a max response of 3.44%. For `CCC(=O)OC(OP(=O)(CCCCc1ccccc1)CC(=O)N1C[C@H](C2CCCCC2)C[C@H]1C(=O)O)C(C)C` (some centres not stated), the max response was 3.39%. `C[S+](C)CCC(N)C(=O)O` (configuration not stated) gave a max response of 3.56%. `CCCC1C(=O)N2C(N(C)C)=Nc3ccc(C)cc3N2C1=O` (configuration not stated) showed a max response of -2.47%. Compound `NC(=O)[C@@H]1CCCN1C(=O)[C@H](Cc1cnc[nH]1)NC(=O)[C@@H]1CCC(=O)N1` has a max response of 0.162%. `CSc1nc2cc(Oc3cccc(Cl)c3Cl)c(Cl)cc2[nH]1` gave a max response of -1.84%. `NCCCC[C@H](N)C(=O)O` gave a max response of 0.45%. In the case of `NC[C@@H]1CC[C@@H](N)[C@@H](O[C@H]2[C@H](O)[C@@H](O[C@H]3O[C@H](CO)[C@@H](O)[C@H](N)[C@H]3O)[C@H](N)C[C@@H]2N)O1`, the max response is reported as 0.761%. Work on `N=C(N)c1ccc(/C=C/c2ccc(C(=N)N)cc2O)cc1` yielded a max response of -19%. For `CC[C@H]1OC(=O)[C@H](C)[C@@H](O[C@H]2C[C@@](C)(OC)[C@@H](O)[C@H](C)O2)C(C)[C@@H](O[C@@H]2O[C@H](C)C[C@H](N(C)C)[C@@H]2O)[C@](C)(OC)C[C@@H](C)C(=O)[C@H](C)[C@@H](O)[C@]1(C)O` (some centres not stated), the max response was -4.62%. `CCc1cn([C@H]2C[C@H](O)[C@@H](CO)O2)c(=O)[nH]c1=O` gave a max response of 5.47%.
